log2 fold change data for 9 targets are collected here from the supplement of paper PMC10849652.

The full data set covers some 7,900 targets. This sample favours those with a hit. About 0.6% of all pairs of compound and target were hits. Unmarked numbers belong to inactive results.

Assay in all cases: log2 fold change, soluble protein after heating vs DMSO (PISA); higher = thermal stabilisation; K562 cells, 10 uM, 30 min; active = over 0.2 and 3.5 SD of the protein, either way, in both replicates (recomputed)
Compound in assay [1]: CCn1c(C(=O)N(C2CC2)C2CC2)cc2c3c(ncn3C)c(Nc3cc(C)n(C)n3)nc21
The gist of the method: (§1)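 K562 cells at 2×10^6 cells/mL were treated with 10 μM compound for 30 min. Aliquots were heated for 3 min across 48°C-58°C, pooled, and extracted in PBS with 0.5% NP-40 at 4°C; soluble protein was the supernatant after 21,000xg for 90 min. Soluble protein was quantified by TMTpro 16plex LC-MS/MS with channel sums equalised, and reported as log2 fold change in thermal stability against DMSO controls, with values from duplicates.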

Compound in the next assay: CN(CCOC1=CC=C(C=C1)C[C@H]2C(=O)NC(=O)S2)C3=CC=CC=N3 (racemic) [rosiglitazone]
The procedure, abridged:
as §1

Compound in assay [2]: CNC(=O)C1=CC=CC=C1NC2=NC(=NC=C2Cl)NC3=C(C=C(C=C3)N4CCOCC4)OC
The procedure, abridged:
as §1

Compound in another assay: CC[C@H](C)[C@@H](C(=O)N[C@@H]([C@@H](C)O)C(=O)N[C@@H](CC(C)C)C(=O)[C@]1(CO1)C)NC(=O)[C@H]([C@@H](C)CC)N(C)C(=O)C [epoxomicin]
The procedure, abridged: as §1

Compound in assay [3]: CCn1cc(-c2ccnc3[nH]c(-c4cccc(CN(C)C)c4)cc23)c(-c2ccc(NC(=O)N(C)C)cc2)n1
The gist of the method: as §1

Compound in assay [4]: CN1CCC(CNc2ccc3ncc(-c4cccc(OC(F)(F)F)c4)n3n2)CC1
The procedure, abridged:
as §1

Compound in another assay: CN1CCN(c2nc(C3=C(c4c[nH]c5ccccc45)C(=O)NC3=O)c3ccccc3n2)CC1 [sotrastaurin]
The gist of the method: as §1

Compound in a further assay: CC[C@@H]1C(=O)N(C)c2cnc(Nc3ccc(C(=O)N[C@H]4CC[C@H](N5CCN(CC6CC6)CC5)CC4)cc3OC)nc2N1C(C)C [volasertib]
The procedure, abridged:
as §1

Compound in assay [5]: CC[C@H](C)N1C=C(C2=C(C=C(C=C21)C3=CN=C(C=C3)N4CCNCC4)C(=O)NCC5=C(C=C(NC5=O)C)C)C
The gist of the method:
as §1

Compound in assay [6]: CN(C)CC(=O)Nc1ccc2[nH]c(=O)c3ccccc3c2c1
The procedure, abridged: as §1

Compound in a further assay: CN1CC[C@H](c2c(O)cc(O)c3c(=O)cc(-c4ccccc4Cl)oc23)[C@H](O)C1 [alvocidib]
The gist of the method: as §1

Compound in the next assay: CN1CCc2c(c3ccccc3n2Cc2ccc(C(=O)NO)cc2)C1 [Tubastatin A]
The procedure, abridged: as §1

Compound in the next assay: CNC(=O)c1ccc(Nc2ncc(C(F)(F)F)c(NCc3nccnc3N(C)S(C)(=O)=O)n2)cc1 [defactinib]
The procedure, abridged:
as §1

Compound in assay [7]: COC(=O)[C@H](CCSC)NC(=O)C1=C(C=C(C=C1)NC[C@H](CS)N)C2=CC=CC=C2
The gist of the method:
as §1

Compound in assay [8]: CC[C@@H]1C(=O)N(C)c2cnc(Nc3ccc(C(=O)NC4CCN(C)CC4)cc3OC)nc2N1C1CCCC1
The procedure, abridged: as §1

Compound in the next assay: CNCc1ccc(-c2[nH]c3cc(F)cc4c3c2CCNC4=O)cc1 [rucaparib]
The gist of the method:
as §1

Compound in a further assay: COC(=O)N[C@@H](C)CNc1nccc(-c2cn(C(C)C)nc2-c2cc(Cl)cc(NS(C)(=O)=O)c2F)n1 [encorafenib]
The gist of the method: as §1

Compound in assay [9]: CN1C2=C(C3=C1C(=O)N(N=C3)CC4=CC(=CC=C4)N)SC(=C2)S(=O)C
The gist of the method: as §1

Compound in a further assay: CN1CCN(CCOc2cc(OC3CCOCC3)c3c(Nc4c(Cl)ccc5c4OCO5)ncnc3c2)CC1 [saracatinib]
The procedure, abridged: as §1

Compound in assay [10]: CNc1nc(-c2ccc3c(N)n[nH]c3c2)cc(N2C[C@@H](C(=O)NC3CCCCC3)CC[C@H]2C)n1
The procedure, abridged:
as §1

UniProt Q5THK1, sequence (Q5THK1 whole entry, looked up): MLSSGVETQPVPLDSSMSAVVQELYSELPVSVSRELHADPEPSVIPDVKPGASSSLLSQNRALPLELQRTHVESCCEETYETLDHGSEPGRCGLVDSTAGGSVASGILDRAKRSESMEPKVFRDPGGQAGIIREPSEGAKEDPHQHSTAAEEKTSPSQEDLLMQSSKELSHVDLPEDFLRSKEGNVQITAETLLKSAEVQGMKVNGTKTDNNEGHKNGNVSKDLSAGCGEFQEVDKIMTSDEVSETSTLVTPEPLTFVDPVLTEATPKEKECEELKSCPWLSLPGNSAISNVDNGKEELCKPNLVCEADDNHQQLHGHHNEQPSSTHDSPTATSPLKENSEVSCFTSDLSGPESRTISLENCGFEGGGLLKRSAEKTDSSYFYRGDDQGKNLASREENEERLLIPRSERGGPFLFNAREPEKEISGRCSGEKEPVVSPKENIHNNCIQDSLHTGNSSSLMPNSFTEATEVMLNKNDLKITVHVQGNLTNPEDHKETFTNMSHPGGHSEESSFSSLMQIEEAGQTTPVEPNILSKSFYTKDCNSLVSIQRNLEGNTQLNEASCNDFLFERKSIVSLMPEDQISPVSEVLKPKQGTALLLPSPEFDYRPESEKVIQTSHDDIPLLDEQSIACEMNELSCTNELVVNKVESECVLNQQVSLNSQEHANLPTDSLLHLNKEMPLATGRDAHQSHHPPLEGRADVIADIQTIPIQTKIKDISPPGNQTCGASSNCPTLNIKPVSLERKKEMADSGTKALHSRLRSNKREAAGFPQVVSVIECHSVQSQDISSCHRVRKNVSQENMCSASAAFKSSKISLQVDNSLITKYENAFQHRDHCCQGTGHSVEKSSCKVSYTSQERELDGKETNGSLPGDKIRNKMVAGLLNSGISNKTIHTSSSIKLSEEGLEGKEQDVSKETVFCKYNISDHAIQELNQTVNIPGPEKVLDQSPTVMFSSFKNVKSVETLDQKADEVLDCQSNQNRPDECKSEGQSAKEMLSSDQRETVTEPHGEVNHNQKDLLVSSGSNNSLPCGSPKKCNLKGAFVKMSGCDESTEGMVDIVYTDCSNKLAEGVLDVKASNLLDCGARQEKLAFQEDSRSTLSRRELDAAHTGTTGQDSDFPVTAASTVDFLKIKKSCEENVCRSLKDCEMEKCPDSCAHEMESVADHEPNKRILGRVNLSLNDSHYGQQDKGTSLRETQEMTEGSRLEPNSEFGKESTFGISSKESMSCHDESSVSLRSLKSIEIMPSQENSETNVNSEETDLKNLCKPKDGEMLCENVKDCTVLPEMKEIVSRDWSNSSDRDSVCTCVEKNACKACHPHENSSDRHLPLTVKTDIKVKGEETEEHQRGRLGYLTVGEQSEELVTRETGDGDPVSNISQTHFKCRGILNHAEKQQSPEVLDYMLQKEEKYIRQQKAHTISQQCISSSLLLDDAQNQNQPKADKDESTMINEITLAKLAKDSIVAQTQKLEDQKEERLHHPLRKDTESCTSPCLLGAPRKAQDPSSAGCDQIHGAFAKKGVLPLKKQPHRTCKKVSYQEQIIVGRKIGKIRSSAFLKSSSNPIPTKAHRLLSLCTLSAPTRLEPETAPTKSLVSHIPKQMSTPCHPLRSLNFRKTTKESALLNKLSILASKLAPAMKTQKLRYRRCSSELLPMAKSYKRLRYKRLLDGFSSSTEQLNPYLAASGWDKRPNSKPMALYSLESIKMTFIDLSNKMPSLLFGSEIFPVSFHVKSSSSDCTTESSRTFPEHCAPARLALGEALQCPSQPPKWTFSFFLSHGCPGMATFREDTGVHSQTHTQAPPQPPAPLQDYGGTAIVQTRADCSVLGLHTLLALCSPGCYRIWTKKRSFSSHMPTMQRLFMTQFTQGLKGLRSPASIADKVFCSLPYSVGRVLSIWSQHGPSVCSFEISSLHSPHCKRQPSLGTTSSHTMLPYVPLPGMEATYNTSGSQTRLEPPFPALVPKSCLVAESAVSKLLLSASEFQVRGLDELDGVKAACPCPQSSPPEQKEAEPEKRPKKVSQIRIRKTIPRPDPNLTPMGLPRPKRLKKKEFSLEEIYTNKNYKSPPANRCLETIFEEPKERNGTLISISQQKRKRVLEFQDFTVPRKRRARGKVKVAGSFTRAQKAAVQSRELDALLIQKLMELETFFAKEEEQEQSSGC
UniProt P51817, sequence (P51817 whole entry, looked up): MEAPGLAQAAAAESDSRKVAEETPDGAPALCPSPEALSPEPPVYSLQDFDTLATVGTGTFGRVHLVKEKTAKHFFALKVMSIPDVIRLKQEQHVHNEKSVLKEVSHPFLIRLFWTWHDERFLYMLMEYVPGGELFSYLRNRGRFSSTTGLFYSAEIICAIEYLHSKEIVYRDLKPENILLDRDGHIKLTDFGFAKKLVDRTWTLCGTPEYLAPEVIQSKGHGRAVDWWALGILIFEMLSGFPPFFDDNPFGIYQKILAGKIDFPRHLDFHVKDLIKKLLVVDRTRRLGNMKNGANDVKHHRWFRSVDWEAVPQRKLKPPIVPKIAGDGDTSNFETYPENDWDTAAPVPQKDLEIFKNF
UniProt Q9BZL6, sequence (Q9BZL6 whole entry, looked up): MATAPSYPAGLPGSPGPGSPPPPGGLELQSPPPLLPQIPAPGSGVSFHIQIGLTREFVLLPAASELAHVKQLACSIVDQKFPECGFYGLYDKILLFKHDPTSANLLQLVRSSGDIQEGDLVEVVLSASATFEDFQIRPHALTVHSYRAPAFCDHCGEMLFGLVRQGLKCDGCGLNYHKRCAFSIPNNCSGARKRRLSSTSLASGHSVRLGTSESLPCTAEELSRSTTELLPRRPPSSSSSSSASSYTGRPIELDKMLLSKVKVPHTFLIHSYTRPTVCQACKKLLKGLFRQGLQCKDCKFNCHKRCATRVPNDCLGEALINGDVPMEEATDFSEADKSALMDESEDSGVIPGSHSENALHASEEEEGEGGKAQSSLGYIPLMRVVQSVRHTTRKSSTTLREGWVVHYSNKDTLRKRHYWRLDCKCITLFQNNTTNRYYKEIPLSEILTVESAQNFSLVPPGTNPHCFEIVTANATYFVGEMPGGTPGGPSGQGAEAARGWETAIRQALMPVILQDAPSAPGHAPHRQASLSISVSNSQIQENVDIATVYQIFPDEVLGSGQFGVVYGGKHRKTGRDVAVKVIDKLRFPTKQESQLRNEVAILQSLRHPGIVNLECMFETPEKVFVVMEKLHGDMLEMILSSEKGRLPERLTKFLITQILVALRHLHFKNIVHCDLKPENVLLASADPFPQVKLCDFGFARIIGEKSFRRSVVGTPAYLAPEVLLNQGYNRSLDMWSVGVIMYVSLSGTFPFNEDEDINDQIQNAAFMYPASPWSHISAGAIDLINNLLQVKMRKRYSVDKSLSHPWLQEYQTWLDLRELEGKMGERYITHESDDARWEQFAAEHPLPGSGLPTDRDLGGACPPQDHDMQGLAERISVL
UniProt O94913, sequence (O94913 whole entry, looked up): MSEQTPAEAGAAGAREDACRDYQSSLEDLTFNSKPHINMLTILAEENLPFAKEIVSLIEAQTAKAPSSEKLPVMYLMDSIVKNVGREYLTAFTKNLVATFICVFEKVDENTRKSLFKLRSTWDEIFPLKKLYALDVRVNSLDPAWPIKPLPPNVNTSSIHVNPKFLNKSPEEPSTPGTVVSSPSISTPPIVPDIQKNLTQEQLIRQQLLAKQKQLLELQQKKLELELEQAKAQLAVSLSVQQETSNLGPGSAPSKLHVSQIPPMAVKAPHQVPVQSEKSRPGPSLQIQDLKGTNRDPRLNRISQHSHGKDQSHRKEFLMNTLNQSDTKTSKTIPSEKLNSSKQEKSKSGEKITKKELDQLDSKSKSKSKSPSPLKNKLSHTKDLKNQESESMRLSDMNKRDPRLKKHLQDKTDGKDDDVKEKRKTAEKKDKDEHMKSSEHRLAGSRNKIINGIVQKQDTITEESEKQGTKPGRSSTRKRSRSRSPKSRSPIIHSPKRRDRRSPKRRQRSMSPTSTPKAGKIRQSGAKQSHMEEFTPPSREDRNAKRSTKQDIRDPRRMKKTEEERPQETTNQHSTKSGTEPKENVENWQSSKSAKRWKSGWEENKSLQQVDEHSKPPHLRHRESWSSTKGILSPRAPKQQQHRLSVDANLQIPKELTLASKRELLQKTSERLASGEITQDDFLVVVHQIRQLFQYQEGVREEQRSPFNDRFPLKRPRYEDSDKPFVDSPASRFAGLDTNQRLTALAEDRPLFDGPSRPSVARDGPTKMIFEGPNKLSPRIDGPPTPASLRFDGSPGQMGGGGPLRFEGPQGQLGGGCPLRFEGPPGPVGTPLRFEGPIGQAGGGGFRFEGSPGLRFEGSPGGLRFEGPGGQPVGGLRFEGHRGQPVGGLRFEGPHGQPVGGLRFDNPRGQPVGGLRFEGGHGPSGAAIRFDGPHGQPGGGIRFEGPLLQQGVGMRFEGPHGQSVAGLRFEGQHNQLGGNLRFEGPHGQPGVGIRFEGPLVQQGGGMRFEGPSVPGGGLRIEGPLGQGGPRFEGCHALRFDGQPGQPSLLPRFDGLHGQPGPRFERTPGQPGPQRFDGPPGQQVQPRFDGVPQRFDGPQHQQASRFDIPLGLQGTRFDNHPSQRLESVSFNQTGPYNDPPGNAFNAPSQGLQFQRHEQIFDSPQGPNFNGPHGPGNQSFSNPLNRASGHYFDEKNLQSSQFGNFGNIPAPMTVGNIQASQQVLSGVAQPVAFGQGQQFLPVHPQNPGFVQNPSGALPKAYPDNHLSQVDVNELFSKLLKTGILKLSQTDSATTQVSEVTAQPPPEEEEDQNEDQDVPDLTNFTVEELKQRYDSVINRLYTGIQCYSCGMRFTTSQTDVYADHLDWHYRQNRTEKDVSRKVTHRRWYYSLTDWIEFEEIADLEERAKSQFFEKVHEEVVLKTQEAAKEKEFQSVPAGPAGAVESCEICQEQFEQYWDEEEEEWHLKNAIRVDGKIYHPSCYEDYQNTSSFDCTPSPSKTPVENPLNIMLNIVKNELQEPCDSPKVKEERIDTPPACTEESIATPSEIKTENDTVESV

With PRKX (UniProt P51817), the figures for the log2 fold change (in assay [1]; with rosiglitazone; in assay [2]) were -0.019, 0.191 and -0.139, respectively.

Take PRKD2 (UniProt M0R346): the log2 fold change is -0.072 with epoxomicin; -0.025 in assay [3]; -0.026 with rosiglitazone; -0.14 in assay [4]; -0.247 with sotrastaurin.

As to PRR14L (UniProt Q5THK1), the log2 fold change with volasertib is 0.218; in [5], -0.088; in assay [3], 0.006; in assay [6], -0.134; in [4], 0.073; with alvocidib, 0.016. Moreover, the log2 fold change is 0.053 in the assay with Tubastatin A, 0.286 in the assay with defactinib and 0.125 in [7].

With PPP2R5C isoform 2 (UniProt Q13362), the log2 fold change in assay [8] was -0.209; in assay [1], -0.099; in the assay with rosiglitazone, 0.009; in [2], -0.017; with rucaparib, -0.063; in the assay with encorafenib, 0.003.

Regarding PRKD2 isoform 3 (UniProt Q9BZL6), the log2 fold change with volasertib was -0.674 (active); in [5] it was 0.149; in the assay with epoxomicin, 0.049; in [1], 0.005; in [3], -0.089; in assay [6] it was 0.042. Moreover, the log2 fold change with rosiglitazone is 0.144; in [9], 0.056; in assay [4], -0.316; with saracatinib, -0.031; in the assay with sotrastaurin, -0.273; with alvocidib, 0.034. Further, the log2 fold change with Tubastatin A was 0; in assay [2] it was -0.242; with defactinib, -0.004; in [10] it was -0.075; in [7], -0.024.

Regarding PCF11 (UniProt O94913), the log2 fold change in assay [8] was -0.014; with volasertib it was -0.114; in assay [3], 0.038; in assay [6] it was -0.078; with rosiglitazone, 0.314; in assay [4], -0.03. The log2 fold change with alvocidib was 0.027; in the assay with defactinib, -0.059; with rucaparib, -0.995 (active); with encorafenib it was -0.06; in assay [7] it was 0.095.

On to PLCL1 (UniProt Q15111), for which the log2 fold change is -0.018 in [8]; 0.232 in [5]; -0.034 with epoxomicin; -0.206 in [1]; 0.311 in assay [3]; 0.035 in assay [6]. Besides, the log2 fold change was -0.128 in the assay with rosiglitazone; -0.094 in assay [4]; 0.032 with sotrastaurin; 0.109 with alvocidib; 0.166 with Tubastatin A; -0.131 in assay [2]. Also, the log2 fold change with defactinib was -0.02; in the assay with rucaparib it was 0.2; with encorafenib it was 0.018; in assay [7], 0.047.

On to PRG4 (UniProt Q92954), for which the log2 fold change in [8] is 0.073; in [5], -0.18; with epoxomicin it was -0.294; in assay [1], 0.053; in assay [3], 0.075; in assay [6], -0.239. Besides, the log2 fold change is 0.085 with rosiglitazone; 0.015 in [9]; -0.228 in assay [4]; 0.008 with saracatinib; 0.136 with sotrastaurin; 0.007 with alvocidib. Also, the log2 fold change was 0.004 with Tubastatin A; 0.14 in assay [2]; 0.055 with defactinib; -0.072 with rucaparib; 0.031 in assay [10]; 0.001 with encorafenib. Besides, the log2 fold change in assay [7] is -0.109.

Consider PSMA3 (UniProt H0YJ03), for which the log2 fold change in [8] was 0.115; with volasertib, 0.076; in assay [6] it was -0.04; in assay [9] it was 0.027; with saracatinib, -0.185; with alvocidib, 0.073. Besides, the log2 fold change was 0.314 with Tubastatin A; -0.023 in the assay with defactinib; 0.151 with rucaparib; 0.067 in assay [10]; -0.142 with encorafenib; 0.087 in [7].
